Experimental data: PubChem BioAssay (NCI)
The panel holds about 79,000 compounds, 15% with a hit somewhere; the sample as a whole holds those more often. The source made the active and inactive calls. No stated cut-off is given here; in the data, active means growth inhibition above about 70%; inactive means the rest.

Test: NCI Yeast Anticancer Drug Screen. Data for the mlh1 strain (AID 171);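 further: 0% = growth of vehicle-treated control cultures of the same strain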
Details: S. cerevisiae mlh1 strain growth inhibition, hits give high values
Method: Growth inhibition of yeast strains with defined genetic alterations is measured as a screen for potential anti-cancer activity. Selected strains with alterations in DNA damage repair or cell cycle control were exposed to compounds and growth inhibition was measured relative to vehicle treated controls. The strain used in this assay is mlh1

Measured: growth inhibition

COc1ccccc1C(=O)OCC1CCCN2CCCCC12 (stereo not given)
inactive: at 1.2 µM 23% | at 3.7 µM 15%
active: at 11.0 µM 73% | at 33.0 µM 91% | at 100.0 µM 98%

Nc1ccc2c(c1)C(=O)c1cccc(N)c1C2=O
active: at 33.0 µM 74% | at 100.0 µM 85%
inactive: at 1.2 µM 0% | at 3.7 µM 7% | at 11.0 µM 32%

CCC/C(Cl)=N\OC(=O)Nc1ccc(Br)cc1
inactive: at 1.2 µM 14% | at 3.7 µM 19%
active: at 11.0 µM 76% | at 33.0 µM 97% | at 100.0 µM 98%

O=C(COC(=O)c1cc(O)c(O)c(O)c1)c1ccc(-c2ccccc2)cc1
inactive: at 1.2 µM -3% | at 3.7 µM 0% | at 11.0 µM 4% | at 33.0 µM 57%
active: at 100.0 µM 95%

C[S+](C)C1(c2ccccc2)C(=O)c2ccccc2C1=O
inactive: at 1.2 µM 1% | at 3.7 µM -1% | at 11.0 µM 0% | at 33.0 µM 7% | at 100.0 µM 30%

O=CC=C(c1ccccc1)c1ccccc1
active: at 100.0 µM 99%
inactive: at 1.2 µM 5% | at 3.7 µM 10% | at 11.0 µM 16% | at 33.0 µM 19%

O=C1OC(CCl)CN1/N=C/c1ccc([N+](=O)[O-])o1 (stereo not given)
inactive: at 1.2 µM -9% | at 3.7 µM -4% | at 11.0 µM -1% | at 33.0 µM 14% | at 100.0 µM 69%

O=C(Nc1ccccc1)OCCc1ccc(Cl)c(Cl)c1
inactive: at 1.2 µM -3% | at 3.7 µM 2% | at 11.0 µM 22% | at 33.0 µM 46% | at 100.0 µM 46%
